Screens (PubChem BioAssay)
Compounds with a hit are over-represented: about 3% of the library has one in this group of screens.
S16 F2sN tox: toxic to S16 Pmp22-F2sN Schwann cells | S16 Pmp22-F2sN Schwann cells viability, CellTiter-Glo, 24 h | hit rate 0.48% among 43,000 | AID 1508642 | Potency, µM (top dose mostly 57.5 µM), inactives show at the top dose activity change, negative = cytotoxicity, actives largely listed as cytotoxic; note: potency is the fitted concentration of half-maximal effect; % is set by controls: 0 for no effect and ±100 for the full control effect; nearly all actives have a fitted effect of over 65% in size
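Used to flag compounds lowering reporter output through toxicity, this quantitative HTS measures ATP-based CellTiter-Glo luminescence in S16 Pmp22-F2sN Schwann cells after 24 h compound exposure at 37C.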
PMP22 txn: modulators of PMP22 gene transcription in S16 Schwann cells | hit rate 2% among 43,000 | S16 Pmp22-F2sN Schwann cells, FLuc/NLuc coincidence luminescence, 24 h | Potency, µM (doses to about 57.5 µM), for the others: at the top dose activity change, negative = inhibition, most hits filed as inhibitors | AID 1508649; active = clear falling dose curves in both reporters; inconclusive = both reporters move, but less clearly or upward; inactive = either reporter flat; the % is the NLuc reporter signal; note: potency is the fitted concentration of half-maximal effect; % is set by controls: 0 for no effect and ±100 for the full control effect
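Schwann cells carrying the coincidence reporter were exposed to library compounds for 24 h at 37C, then lysed and read for FLuc and, after quenching, NLuc luminescence on a CCD imager.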
p53null 39C tox: selectivity test: cytotoxicity in p53 null cells, nonpermissive temperature; Potency, µM (highest dose often 46.1 µM), for inactives: at the highest dose activity, negative = cell killing, hits mostly cytotoxic; hit rate 0.97% among 55,000; AID 904; H1299 p53-null (neo) cells, 39C, ATPlite viability, 24 h;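 note: potency is the fitted concentration of half-maximal effect; 0% = DMSO only and -100% = full killing by 100 µM tamoxifen; nearly all actives have a fitted effect of over 50% in size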
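Following overnight plating at 37C (600 cells/well), H1299-neo or H1299-p53A138V cells are dosed up to 46 uM. Incubation lasts 24 hr at 39C before ATP detection.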
OvCa metastasis: inhibitors of ovarian cancer cell adhesion and invasion in omental model; Potency, µM (doses to about 45.8 µM), inactives show top-dose activity change, negative = inhibition, hits mostly inhibitors; hit rate 0.1% among 46,000; SKOV3ip1-GFP adhesion/invasion on 3D omental model, fluorescence; AID 1963576;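 note: potency is the fitted concentration of half-maximal effect; plate controls were DMSO wells for no effect and tomatine positive control wells for full effect; nearly all actives have a fitted effect of over 65% in size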
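qHTS, 4-pt dose (0.36-46 umol/L); SKOV3ip1-GFP, 1,200 cells/well, no FBS; primary omental fibroblast/mesothelial co-culture 48 h pre-grown; 2 h RT + 16 h 37 C; PBS wash, 4% PFA; GFP count 488/509 nm.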
p53null 32C kill: selectivity test: cytotoxicity in p53 null cells, permissive temperature; H1299-neo p53 null cells, ATP luminescence, 24 h, 32C; Potency, µM (doses to about 46.1 µM), for the others: top-dose activity change, negative = cytotoxicity, most hits filed as cytotoxic; hit rate 0.62% among 55,000;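 note: potency is the fitted concentration of half-maximal effect; 0% = DMSO only and -100% = full killing by 100 µM tamoxifen; nearly all actives have a fitted effect of over 55% in size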
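We seeded p53-null H1299-neo cells, incubated them overnight at 37C, and added compounds across a range up to 46 uM. After 24 hours at 32C, ATP reagent was applied for 20 min at room temperature and luminescence recorded.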
mTORC1 inh: mTORC1 pathway inhibition measured by phospho-rpS6; AID 493208; hit rate 0.78% among 44,000; Potency, µM (highest dose often 38.3 µM), inactives show at the top dose activity change, negative = inhibition, most hits filed as inhibitors; Tsc2-/- p53-/- MEF, phospho-rpS6 immunofluorescence/PI, 24 h;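 note: potency is the fitted concentration of half-maximal effect; plate controls were DMSO for no effect and rapamycin for full effect; nearly all actives have a fitted effect of over 50% in size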
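Tsc2-/-, p53-/- MEFs (empty-vector stable line) in DMEM + 10% FBS were treated with compounds 24 h at 37 degree Celsius, fixed, and immunostained for phospho-rpS6 (Alexa-488) with propidium iodide counterstain. Laser-scanning cytometry gave % positive cells, normalized against 7.5 nM rapamycin and DMSO.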
NLuc sat counter: inhibits NanoLuc at saturating substrate, PMP22 counter-screen; hit rate 4% among 690; shares compounds with PMP22 txn; Potency, µM (series often up to 57.5 µM), inactives show at the top dose activity change, negative = inhibition, most hits filed as inhibitors; Secreted NLuc enzyme (filtered S16 cell medium), Nano-Glo luminescence; AID 1508638; note: potency is the fitted concentration of half-maximal effect; % is set by controls: 0 for no effect and ±100 for the full control effect
NLuc Km ctr: inhibits NanoLuc under Km conditions, PMP22 counter-screen | hit rate 5% among 690 | shares compounds with PMP22 txn | secreted NLuc enzyme, coelenterazine luminescence, Km conditions | Potency, µM (doses to about 57.5 µM), inactives show top-dose activity change, negative = inhibition, usual class: inhibitors | AID 1508639; note: potency is the fitted concentration of half-maximal effect; % is set by controls: 0 for no effect and ±100 for the full control effect
FLuc counter: counter-screen for PMP22 expression modulators: firefly luciferase inhibition. purified P. pyralis FLuc, luminescence, 10 min. shares compounds with PMP22 txn. 690 tested, under 10 active. AID 1508640. Potency, µM (series often up to 57.5 µM), without a hit: top-dose activity, negative = inhibition, actives largely listed as inhibitors; note: % of control where 0% means no effect
Target sequence (P08659 whole entry, looked up): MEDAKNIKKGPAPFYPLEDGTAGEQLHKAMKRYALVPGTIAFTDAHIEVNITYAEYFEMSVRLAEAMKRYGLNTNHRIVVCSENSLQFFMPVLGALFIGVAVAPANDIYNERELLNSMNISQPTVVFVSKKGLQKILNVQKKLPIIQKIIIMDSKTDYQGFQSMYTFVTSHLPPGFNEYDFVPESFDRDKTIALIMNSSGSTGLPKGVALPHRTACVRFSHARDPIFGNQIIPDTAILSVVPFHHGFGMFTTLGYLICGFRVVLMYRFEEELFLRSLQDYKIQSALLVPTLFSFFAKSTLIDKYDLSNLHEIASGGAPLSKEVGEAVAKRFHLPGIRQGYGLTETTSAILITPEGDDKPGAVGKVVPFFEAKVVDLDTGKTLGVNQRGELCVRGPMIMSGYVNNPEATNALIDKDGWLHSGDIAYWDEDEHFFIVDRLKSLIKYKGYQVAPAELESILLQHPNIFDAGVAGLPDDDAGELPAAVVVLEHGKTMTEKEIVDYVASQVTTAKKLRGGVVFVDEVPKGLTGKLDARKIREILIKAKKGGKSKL
S16 F2sN tox cnf: confirmation of cytotoxicity in S16 Pmp22-F2sN Schwann cells (luciferase reporters placed in the Pmp22 gene). shares compounds with PMP22 txn. S16 Schwann cells viability, CellTiter-Glo ATP luminescence, 24 h. Potency, µM (titrated, usually from 57.5 µM), for the others: at the top dose activity change, negative = viability loss, hits mostly cytotoxic. hit rate 7% among 690. AID 1508641; note: potency is the fitted concentration of half-maximal effect; % is set by controls: 0 for no effect and ±100 for the full control effect
PMP22 txn conf: confirmation of modulators of PMP22 gene transcription in S16 cells; AID 1508646; hit rate 22% among 690; Potency, µM (top dose mostly 57.5 µM), without a hit: top-dose activity change, negative = inhibition, usual class: inhibitors; shares compounds with PMP22 txn; S16 Schwann cells Pmp22-F2sN, dual luciferase, 24 h; active = clear falling dose curves in both reporters; inconclusive = both reporters move, but less clearly or upward; inactive = either reporter flat; the % is the FLuc reporter signal; note: potency is the fitted concentration of half-maximal effect
PMP22 HiBiT cnf: confirmation of modulators of rat PMP22 protein expression. Potency, µM (top dose mostly 27.9 µM), for inactives: at the top dose activity change, negative = inhibition, actives largely listed as inhibitors. AID 1508647. S16 Schwann cells Pmp22-HiBiT, luminescence, 48 h. shares compounds with PMP22 txn. 95 tested, under 10 active
Target sequence (P25094 whole entry, looked up): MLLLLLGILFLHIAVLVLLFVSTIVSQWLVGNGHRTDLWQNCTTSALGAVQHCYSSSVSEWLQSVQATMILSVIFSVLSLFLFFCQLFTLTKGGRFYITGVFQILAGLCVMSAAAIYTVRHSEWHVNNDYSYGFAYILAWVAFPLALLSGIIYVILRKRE
* hit, by the source's call; i = inactive; u = inconclusive; x = not tested or not shown. Unless noted, calls come from the whole dose curve; as a rule, active = well fitted curve in the direction sought with a large enough effect; inconclusive = small, poorly fitted or top-dose-only effect, or another doubt; inactive = no such curve, though single readings can be large; an effect the other way counts as inactive or inconclusive.

SMILES	S16 F2sN tox	PMP22 txn	p53null 39C tox	OvCa metastasis	p53null 32C kill	mTORC1 inh	NLuc sat counter	NLuc Km ctr	FLuc counter	S16 F2sN tox cnf	PMP22 txn conf	others
CCCCn1c(=N)n(CCOc2ccccc2OC)c2ccccc21	u	20µM*	u	u	-9%	12µM*	-10%	1%	-10%	u	u
Cc1cccc(/C=C(\C#N)c2nc3ccccc3c(=O)[nH]2)c1	0%	11µM*	-9%	11%	1%	-3%	u	u	-5%	u	5%
CCOC(=O)c1ccc(NC(=O)Cc2ccc(-n3c(CC)nc4cccnc43)cc2)cc1	17%	u	8%	-4%	-4%	-10%	-16%	u	-14%	u	13%
CCc1ccc(C(=O)c2cn(CC(=O)Nc3ccc4c(c3)OCO4)c3ccc(CC)cc3c2=O)cc1	-5%	13µM*	u	i	-4%	3%	-11%	-6%	5%	u	12µM*	PMP22 HiBiT cnf=u
N#C[C@H]1C[C@H]2C[C@@H]2N1C(=O)[C@@H](N)C12CC3CC(CC(O)(C3)C1)C2	x	x	x	1%	x	x	x	x	x	x	x
C#CCC(Cc1cnc2nc(N)nc(N)c2n1)c1ccc(C(=O)N[C@@H](CCC(=O)O)C(=O)O)cc1 (some centres undefined)	x	x	x	20%	x	x	x	x	x	x	x
COc1ccc(NCc2cc3cc4c(cc3n(CC(=O)Nc3ccc(F)cc3F)c2=O)OCO4)cc1	-25%	18µM*	2%	i	0%	-5%	u	-3%	4%	5%	-8%
Cc1ccccc1-n1c(SCC(=O)c2ccccc2)nnc1-c1ccc(F)cc1	u	18µM*	2%	-7%	55%	u	1.4µM*	1.7µM*	4%	-4%	u
Cc1cc(C)cc(NC(=O)c2ccc3oc(=O)c(S(=O)(=O)c4ccc(F)cc4)cc3c2)c1	-15%	11µM*	15%	-4%	-6%	-9%	3%	6%	2%	-3%	-20%
Cc1ccc(NC(=O)Cn2c(=O)n(Cc3ccc4c(c3)OCO4)c(=O)c3ccc(C(=O)NC4CCCCC4)cc32)c(C)c1	4%	8.4µM*	27%	36%	10%	-9%	-1%	-3%	1%	-25%	u
Cc1cc(NC(=O)C2CCCN(S(=O)(=O)c3cccc4nonc34)C2)ccc1Br (centres undefined)	u	18µM*	-21%	i	5%	4%	-1%	3%	3%	-12%	17µM*	PMP22 HiBiT cnf=30%
O=C(Nc1cccnc1)N1CCC(Cc2cccc(Oc3ccc(C(F)(F)F)cn3)c2)CC1	x	x	x	-4%	x	x	x	x	x	x	x
Cc1cccc(NC(=O)CSc2ccc(-c3ccccn3)nn2)c1	-19%	u	u	u	-16%	u	x	x	x	x	x
CCNc1nc(NC(C)(C)C)nc(Oc2ccc(=O)n(-c3ccccc3)n2)n1	-1%	u	-6%	5%	0%	-9%	-9%	-3%	-7%	-13%	-33%
Cc1cccc(NC(=O)c2cnn(-c3ccccc3)c2-n2cccc2)c1C	-19%	13µM*	-17%	-3%	22%	1%	19µM*	15µM*	0%	-21%	-24%
O=C(c1ccc(C=Cc2n[nH]c3ccccc23)cc1)N1CCNCC1	x	x	x	7%	x	x	x	x	x	x	x
COc1ccc(NC(=O)c2ccc3c(c2)c(C)c(C)n3Cc2ccc(F)cc2)cc1	-18%	15µM*	u	-4%	1%	u	-17%	-3%	-28%	-9%	0%
Cc1ccc(S(=O)(=O)Nc2ccc(-c3cn4ccc(C)cc4n3)cc2)cc1	x	x	8%	x	x	x	x	x	x	x	x
O=C(Cn1cc(C(=O)c2ccco2)c2ccccc21)Nc1ccccc1Cl	-1%	u	-5%	-7%	-4%	u	x	x	x	x	x
CNC(=O)c1cc2ccccc2o1	x	x	21%	x	-8%	x	x	x	x	x	x
CCCn1c(=N)c(C(=O)NC(C)c2ccccc2)cc2c(=O)n3ccccc3nc21 (centres undefined)	0%	14µM*	11%	9%	-11%	0%	-10%	-16%	-5%	14%	4.6µM*	PMP22 HiBiT cnf=-17%
O=C1C(c2c(O)[nH]c3ccccc23)=Nc2ccccc21	x	x	x	-12%	x	x	x	x	x	x	x
O=C(Nc1nc2c(F)cc(F)cc2s1)c1ccc2c(c1)OCCO2	-3%	u	-40%	-5%	-17%	0%	x	x	x	x	x
COc1ccc(NC(=O)c2cc3c(s2)-c2c(C)cccc2OC3)cc1Cl	28µM*	16µM*	-1%	20%	-12%	-3%	-8%	-1%	-14%	u	u
